Rows were chosen to be rich in hits. Some 1.6% of all compounds tested hit in one or more screens of this group.
KCNQ2 block = inhibitors of rat KCNQ2 potassium channel; B-score at 10 µM; O88943; 310,000 tested, 1.1% active; CHO-K1 KCNQ2, FluxOR thallium flux, 20 min; hits give low values;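 active = fluorescence ratio B-score at most minus 3 library SDs, with starting brightness B-score within 2 library SDs, cut at about -5.5 in these data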
KCNQ2 enhance = KCNQ2 (rat) channel potentiation; O88943; CHO-K1 KCNQ2, FluxOR thallium flux fluorescence; hits give high values; B-score at 10 µM; 310,000 tested, 0.54% active; AID 2239;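 active = fluorescence ratio B-score at least 3 SD of library B-scores, with initial fluorescence B-score within 3 of them, cut at about 5.3 in these data; same plate scores as AID 2156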;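 also: B-score of peak minus minimum over baseline fluorescence ratio after K+ and Tl+ stimulus; positive B-score means potentiation of KCNQ2 with more thallium influx and brighter signal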
KCNQ2 block conf = confirmation of rat KCNQ2 potassium channel inhibitors; shares compounds with KCNQ2 block; KCNQ2-expressing cells, thallium flux, inhibition; hits give low values; activity change, negative = inhibition, % at 10 µM; 1,000 tested, 57% active; AID 493025;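 also: 0% = vehicle wells and values are ratio percent relative to vehicle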
KCNQ1 spec = KCNQ2 inhibitor that also affects human KCNQ1 channel. 1,000 tested, 15% active. KCNQ1-expressing cells, FluxOR thallium flux fluorescence; hits give low values. activity change, negative = inhibition, % at 10 µM. AID 493026. shares compounds with KCNQ2 block;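 active = activity change at least 3 SD of negative controls below their mean in both duplicate wells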;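 also: CHO cells stably transfected with KCNQ1 and depolarized by potassium stimulus; peak minus minimum fluorescence over baseline after thallium addition; 0% = vehicle negative control and -100% = blank without thallium stimulus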
CHO Tl ctr = KCNQ2 inhibitor counter-screen hit in parental CHO cells; thallium flux counter-screen; hits give low values; 1,000 tested, 14% active; shares compounds with KCNQ2 block; activity change, % at 10 µM;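 also: 0% = vehicle negative controls with stimulus buffer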
KCNQ2 patch conf = rat KCNQ2 inhibition confirmed by electrophysiology | shares compounds with KCNQ2 block | KCNQ2-expressing cells, automated patch clamp current | calls only at 10 µM | 550 tested, 49% active | AID 588531
Kir21 confirm = confirmation of mouse Kir2.1 potassium channel inhibitors; 2,300 tested, 41% active; shares compounds with KCNQ2 enhance; Tl flux remaining, % of negative control (hits give low values), % at 10 µM; Kir2.1-expressing cells, FluxOR thallium flux fluorescence; hits give low values;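 active = Primary-screen hit whose thallium flux fell at least 3 control SD below untreated wells in both duplicates, with normal baseline fluorescence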;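 also: 0% = blank wells without stimulus and 100% = stimulated no-compound controls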
HEK293 ctr = counter-screen for Kir2.1 inhibitors: effect in parental HEK293 cells; 2,300 tested, 19% active; shares compounds with KCNQ2 enhance; FluxOR signal as % of negative control (100 = no effect), % at 10 µM; FluxOR thallium flux fluorescence; 0% = unstimulated blank wells;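 active = dye signal at least 3 control SD above or below untreated wells in both duplicates, raw fluorescence within 3, either direction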;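 also: percent is based on the flux ratio of peak minus minimum fluorescence over baseline F0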
CHO-K1 ctr = alters thallium flux in parental CHO-K1 cells, KCNQ2 counter-screen | 1,200 tested, 43% active | shares compounds with KCNQ2 enhance | FluxOR thallium flux fluorescence; zero = vehicle mean+3SD, 100% = vehicle-minus-blank window | activity increase over 3SD of controls, % at 10 µM | AID 2282;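 active = signal rise of at least 3 SD above the untreated control mean, in both duplicate wells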;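 also: counter screen of KCNQ2 potentiator hits so any rise reflects channel-independent effects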
KCNQ1 pot spec = selectivity of KCNQ2 potentiators: effect on human KCNQ1; AID 2283; activation over 3SD threshold, % at 10 µM; shares compounds with KCNQ2 enhance; CHO KCNQ1 stable, FluxOR thallium flux fluorescence; beyond 3SD, as % of vehicle-control signal; 1,200 tested, 28% active;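 active = fluorescence ratio rise of at least 3 SD of vehicle wells above their mean, in both replicate wells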;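 also: 0% = vehicle mean plus 3 SD and 100% = vehicle minus unstimulated blank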
KCNQ2 pot confirm = confirmation of rat KCNQ2 potassium channel potentiators | shares compounds with KCNQ2 enhance | CHO-KCNQ2 cells, FluxOR thallium flux fluorescence | potentiation, less the hit threshold, % at 10 µM | 1,200 tested, 68% active | AID 2287;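 active = fluorescence ratio rising 3 SD or more over the vehicle control mean in both replicates, plus primary screen hit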;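 also: peak minus minimum thallium fluorescence divided by baseline after K/Tl stimulus; 0% = vehicle mean plus 3 SD and 100% = vehicle minus unstimulated blank difference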
Kir2-1 sel = mouse Kir2.1 off-target activity of KCNQ2 potentiators. HEK293 Kir2.1, FluxOR thallium flux fluorescence. activity over 3SD threshold, % at 10 µM. 1,200 tested, 2% active. shares compounds with KCNQ2 enhance;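 active = fluorescence ratio rise of at least 3 SD above the vehicle-control mean, seen in both replicates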;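 also: 0% = vehicle mean plus 3 SD and 100% = vehicle minus no-stimulus blank window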
KCNQ2 W236L pot = rat KCNQ2 W236L mutant potentiation by KCNQ2 potentiators. CHO KCNQ2-W236L, automated patch clamp current. AID 2558. 940 tested, 10% active. current increase over 3SD of negative controls (%), hits give high values, % at 25 µM. shares compounds with KCNQ2 enhance;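 active = current increase at least 3 SD of the untreated controls above them in both duplicate recordings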
Target sequence (O88943 whole entry W236L, looked up): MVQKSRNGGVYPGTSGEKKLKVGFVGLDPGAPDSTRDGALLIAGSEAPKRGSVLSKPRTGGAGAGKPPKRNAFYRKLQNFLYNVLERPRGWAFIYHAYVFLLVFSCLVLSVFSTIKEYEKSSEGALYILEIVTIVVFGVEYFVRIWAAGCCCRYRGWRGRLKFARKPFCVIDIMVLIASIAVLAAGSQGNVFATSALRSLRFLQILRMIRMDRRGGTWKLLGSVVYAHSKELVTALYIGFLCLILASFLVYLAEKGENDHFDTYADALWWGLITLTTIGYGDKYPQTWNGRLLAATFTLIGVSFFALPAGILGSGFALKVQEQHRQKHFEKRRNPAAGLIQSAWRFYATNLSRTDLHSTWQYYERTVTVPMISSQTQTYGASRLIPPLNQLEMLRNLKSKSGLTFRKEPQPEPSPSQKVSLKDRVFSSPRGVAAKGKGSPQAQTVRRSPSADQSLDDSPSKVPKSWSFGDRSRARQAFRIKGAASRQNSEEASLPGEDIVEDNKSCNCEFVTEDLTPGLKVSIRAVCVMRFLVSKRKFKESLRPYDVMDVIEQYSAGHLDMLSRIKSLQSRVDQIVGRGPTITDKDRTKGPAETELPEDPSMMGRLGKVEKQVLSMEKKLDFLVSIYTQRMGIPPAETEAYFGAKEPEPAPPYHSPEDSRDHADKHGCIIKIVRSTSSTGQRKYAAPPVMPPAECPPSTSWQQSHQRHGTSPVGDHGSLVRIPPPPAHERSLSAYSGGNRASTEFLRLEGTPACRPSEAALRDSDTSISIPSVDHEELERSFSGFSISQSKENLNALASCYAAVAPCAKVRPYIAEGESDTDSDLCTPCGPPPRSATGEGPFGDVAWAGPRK
Numbers without * were called inactive; i = inactive; · = no result given; + = active, no number; ! = not confirmed by another sample. Unless noted, no rule for the calls is given here.

SMILES	KCNQ2 block	KCNQ2 enhance	Kir21 confirm	HEK293 ctr	others
Cc1ccc(C(C)C)c(OCCNC(=S)Nc2cccc3ccccc23)c1	-6.7*	-6.7	·	·	KCNQ2 block conf=i;KCNQ1 spec=i;CHO Tl ctr=i
CC(NC(=O)C1CCC(CNS(=O)(=O)c2ccc3c(c2)C(C)(C)C(=O)N3C)CC1)c1ccccc1 (configuration not stated)	i	0.35	·	·
CCCSc1nc(NCc2ccco2)c2c3c(sc2n1)COC(C)(C)C3	-9.8*	-9.8	·	·	KCNQ2 block conf=i;KCNQ1 spec=i;CHO Tl ctr=i
Nc1nn(S(=O)(=O)c2cccc3nsnc23)cc1-c1ccc(Br)cc1	i	8*	i	i	CHO-K1 ctr=-12;KCNQ1 pot spec=8.4*;KCNQ2 pot confirm=-17;Kir2-1 sel=-37
Cc1ccc(NC(=O)CN2CCC(NC(=O)Cc3ccccc3)CC2)c(C)c1	i	·	·	·
O=c1c2ccccc2sn1-c1ccccc1	i	·	·	·
CCCN(CC(=O)Nc1ccccc1OC)C(=O)c1ccc(=O)[nH]c1	i	·	·	·
CCOC(=O)C1CCN(CCCSc2ccccc2)CC1	i	0.08	·	·
CC1(C)CC(=O)C(C(c2ccco2)C2C(=O)CC(C)(C)CC2=O)C(=O)C1	i	9.8*	i	74%*	CHO-K1 ctr=-40;KCNQ1 pot spec=-16;KCNQ2 pot confirm=40*;Kir2-1 sel=-37;KCNQ2 W236L pot=i
CCCCCCCn1c(=N)n(CC(O)c2ccco2)c2ccccc21 (configuration not stated)	i	3.2	45%*	i
Cc1cccc(C)c1NC(=O)C1CC2CCC1C2 (configuration not stated)	i	6.2*	i	i	CHO-K1 ctr=2.9*;KCNQ1 pot spec=34*;KCNQ2 pot confirm=-3;Kir2-1 sel=-32;KCNQ2 W236L pot=i
Cc1cc(C)c2nc(SC(C)C#N)cc(C)c2c1 (configuration not stated)	i	5.6*	i	68%*	CHO-K1 ctr=75*;KCNQ1 pot spec=-9;KCNQ2 pot confirm=-12;Kir2-1 sel=-44;KCNQ2 W236L pot=i
COc1ccc(NC(=O)CSc2nc3ccccc3c(=O)n2CCCN2CCCCC2)c(OC)c1	i	·	62%*	i
O=C(Nc1ccc(N2CCOCC2)cc1)Nc1ccc(Cl)c(Cl)c1	-6.6*	-6.6	·	·	KCNQ2 block conf=-28%*;KCNQ1 spec=i;CHO Tl ctr=i;KCNQ2 patch conf=i
Cc1ccc(S(=O)(=O)N2CCC(C(=O)Nc3nnc(C)s3)CC2)cc1	i	·	·	·
CC(CCc1ccc(O)cc1)NCCc1ccc(O)c(O)c1 (configuration not stated)	i	0.9	·	·
O=C(NNC(=O)c1c(O)c2ccccc2[nH]c1=O)c1ccccc1Br	i	·	·	·
CC(C)CNC(=O)c1nc(-c2ccccc2)n(-c2ccccc2)n1	i	·	·	·
CC1CC(C)CN(C(=O)c2cc(-c3ccncc3)nc3ccccc23)C1 (configuration not stated)	i	·	·	·
CN1CCN(c2nc(-c3ccccc3)c3cc(Cl)ccc3n2)CC1	i	·	60%*	i
CSc1ccccc1NC(=O)CN(C1CCCCC1)S(C)(=O)=O	i	·	·	·
O=C(Cc1ccc(Cl)cc1)Nc1ccc2c(c1)C(=O)NC2=O	i	·	·	·
Cc1nc(SCc2cccnc2)[nH]c(=O)c1C	i	0.23	·	·
Cc1cc(Br)c(NC(=O)COC(=O)C2CC2C)c(Br)c1 (configuration not stated)	i	3.5	·	·
CC(=O)Nc1ccc(NC(=O)c2ccccc2N(C)S(=O)(=O)c2ccccc2)cc1	i	·	·	·
SMILES	KCNQ2 block	KCNQ2 enhance	Kir21 confirm	HEK293 ctr	others
N#Cc1c(-n2cccc2/C=N/O)sc2c1CCCC2	i	·	46%*	i
CC(C)(C)n1nnnc1C(c1cccs1)N(Cc1ccccc1)Cc1cccnc1 (configuration not stated)	i	·	·	·
COc1ccc(C(=O)N2CCn3c2nc2ccccc23)cc1	i	·	·	·
OCc1cc(-c2ccc(Cl)c(Cl)c2)on1	i	0.44	·	·
CCOC(=O)N1CCN(C(=O)CNS(=O)(=O)c2c(C)cc(C)cc2C)CC1	i	1.4	·	·
COc1cc(OC)c(-c2noc(C(=O)OC(C)(C)C)c2C(=O)OC(C)(C)C)c(OC)c1	i	·	·	·
CC1=C(C)/C(=N/OC(=O)c2cccc([N+](=O)[O-])c2)C=CC1=O	i	·	·	·
Cc1ccnc(NCc2ccc(Cl)cc2)c1	i	0.28	·	·
CCOC(=O)N1CCc2c(sc3c2c(=O)n(Cc2ccccc2)c(=O)n3Cc2cccc(C)c2)C1	-8.6*	-8.6	·	·	KCNQ2 block conf=-44%*;KCNQ1 spec=-30%*;CHO Tl ctr=-28%*;KCNQ2 patch conf=i
CN(C)/C=C1/N=C(c2ccccc2)OC1=O	i	1.4	·	·
O=C(c1ccco1)N1CCN(CC(O)COc2ccc(Br)cc2)CC1 (configuration not stated)	i	·	·	·
CCn1cnc2cc(NCc3nc4ccccc4n3C)ccc21	i	·	·	·
Cc1nn(-c2ccccc2)c(C)c1N	i	1.1	·	·
S=C(NCc1ccccc1)NC1CCCc2ccccc21 (configuration not stated)	i	·	i	i
Cc1ccc(C)c(/C=C/C(=O)c2ccccc(=O)c2O)c1	i	18*	i	144%*	CHO-K1 ctr=33*;KCNQ1 pot spec=36*;KCNQ2 pot confirm=-4;Kir2-1 sel=-40;KCNQ2 W236L pot=i
CC(=O)c1cccc(NC(=O)NCc2ccc3c(c2)OCO3)c1	i	2.1	·	·
Cc1ccc2c(c1)N(C(=O)c1ccco1)C(C)(C)c1ssc(=S)c1-2	i	·	·	·
COc1ccc(/C=N/OCC(=O)Nc2nc3ccccc3s2)cc1	i	1.2	·	·
O=C(c1ccc(O)cc1)c1ccc(O)cc1O	i	1	·	·

Compound activity deposited in PubChem BioAssay by Johns Hopkins Ion Channel Center.
